16 molecules from PubChem BioAssay (NCATS) can be followed below.

Holding throughout (assay): qHTS profiling for inhibitors of Plasmodium falciparum proliferation (AID 504749); note: nearly all actives have a fitted effect of over 60% in size
Holding throughout (details): P. falciparum in erythrocytes, SYBR Green DNA, 72 h; series mostly up to 28.7 µM
For orientation: In qHTS, concentration-response curves come from the screen itself.

Assay [1] relates to CP192. A digest of the protocol: (§1)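 SYBR Green fluorescence (ex 485 nm, em 535 nm) reports parasite DNA after 72 h compound exposure of infected red cells at 0.3% parasitemia, 2.5% hematocrit; signal normalized to 0.29 uM artemisinin and vehicle wells.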
In assay [2] the test system is CP194. A digest of the protocol: as §1
The subject of assay [3] is CP201. A digest of the protocol: as §1
Assay [4] concerns CP203. The essentials:
as §1

Assay [5] relates to CP211. The essentials: as §1
Assay [6] relates to CP215. The essentials: as §1
In assay [7] the test system is CP217. A digest of the protocol: as §1
The subject of assay [8] is CP237. A digest of the protocol:
as §1

Assay [9] relates to CP238. The essentials: as §1
Assay [10] concerns CP247. The essentials:
as §1

Assay [11] has as its system CP250. The essentials: as §1
The test system of assay [12] is CP252. A digest of the protocol: as §1
Assay [13] has as its system CP256. A digest of the protocol: as §1
The test system of assay [14] is CP262. The essentials:
as §1

The test system of assay [15] is CP265. The essentials:
as §1

The subject of assay [16] is CP266. The essentials: as §1
In assay [17] the test system is CP268. A digest of the protocol:
as §1

Assay [18] relates to CP269. A digest of the protocol: as §1
Assay [19] deals with CP286. The essentials:
as §1

The subject of assay [20] is CP260. A digest of the protocol: as §1

Structures are written as SMILES. Records with an inconclusive call do not appear. Activity calls are given as the source filed them. Calls come from the whole dose curve; as a rule, active = well fitted inhibition curve with a large enough effect; inconclusive = small, poorly fitted or top-dose-only effect; inactive = flat fitted curve, though single readings scatter.
Potency is the fitted concentration of half-maximal effect.

Take `ClC1=C(Cl)C2(Cl)C(CBr)CC1(Cl)C2(Cl)Cl` (stereo not given): the Potency result in [1], in [2], in assay [3], in assay [4], in [5] and in [6] was “inactive” throughout. Further, the Potency result in assay [7], in assay [8], in assay [9], in [10], in assay [11] and in assay [12] was “inactive” each time. Moreover, the Potency entry in [13], in assay [14], in assay [15], in [16], in assay [17] and in assay [18] was “inactive” in each case. In addition, the Potency result in assay [19] is “inactive”.
As for `c1ccc2nc(N3CCNCC3)ccc2c1`, the Potency entry in assay [1], in assay [2], in assay [3], in [5], in [6] and in [7] was “inactive” in each case. Also, the Potency result in [8], in assay [9], in assay [10], in [11], in [12] and in [13] was “inactive” each time. Further, the Potency result in [20], in assay [14], in assay [15], in assay [16], in [17] and in assay [18] was “inactive” in each case. Further, the Potency entry in assay [19] was “inactive”.
For the molecule `OC(c1ccccc1)(c1ccccc1)C1CCNCC1`, the Potency entry in assay [1], in [2], in [3], in [5], in [6] and in [7] was “inactive” each time. Moreover, the Potency entry in [8], in assay [9], in [10], in [11], in assay [12] and in [13] was “inactive” each time. The Potency result in assay [20], in [14], in assay [15], in [16], in assay [17] and in [18] was “inactive” throughout. For the same molecule, the Potency result in [19] is “inactive”.
For the molecule `CC(C)C(Br)C(=O)NC(N)=O` (stereo not given), the Potency entry in assay [1], in assay [2], in assay [3], in assay [4], in [5] and in assay [6] was “inactive” throughout. The Potency entry in assay [7], in assay [8], in assay [9], in assay [10], in assay [11] and in assay [12] was “inactive” in each case. Further, the Potency result in assay [13], in [20], in [14], in [15], in assay [16] and in [17] was “inactive” each time. The Potency result in assay [18] and in assay [19] was “inactive” each time.
For `CNC(=O)Oc1cccc2ccccc12`, the Potency entry in assay [1], in assay [2], in [3], in assay [5], in assay [6] and in assay [7] was “inactive” throughout. Also, the Potency entry in [8], in assay [9], in assay [10], in assay [11], in assay [12] and in assay [13] was “inactive” in each case. Besides, the Potency result in assay [20], in assay [14], in assay [15], in assay [16], in assay [17] and in [18] was “inactive” throughout. Moreover, in [19], the Potency result was “inactive”.
Regarding `CCC1(c2ccccc2)CCC(=O)NC1=O` (stereo not given), the Potency result in [1], in [2], in [3], in assay [4], in assay [5] and in assay [6] was “inactive” throughout. The Potency entry in assay [7], in assay [8], in [9], in assay [10], in [11] and in [12] was “inactive” in each case. Further, the Potency entry in [13], in assay [20], in assay [14], in assay [15], in assay [16] and in [17] was “inactive” throughout. Moreover, the Potency entry in assay [18] and in assay [19] was “inactive” throughout.
Consider `Nc1ccc(N)cc1`, for which the Potency result in assay [1], in assay [8], in [20], in assay [16] and in [19] was “inactive” in each case. Besides, the values for the Potency in assay [10] and in assay [11] were 8.91 µM (active) and 12.6 µM (active), respectively.
Turning to `Cc1c(Cl)c(=O)oc2cc(OP(=O)(OCCCl)OCCCl)ccc12`, the Potency in [2] was 9.53 µM (active); in [3], 13.5 µM (active); in assay [5] it was 9.53 µM (active); in [6], 9.53 µM (active); in [7] it was 8.91 µM (active); in assay [8], 7.94 µM (active). The Potency in assay [9] was 8.91 µM (active); in assay [11] it was 8.91 µM (active); in [12] it was 8.91 µM (active); in assay [13], 10 µM (active); in assay [14] it was 7.57 µM (active); in [15] it was 7.94 µM (active). Moreover, the results for the Potency in assay [17], in [18] and in [19] were 12 µM (active), 12 µM (active) and 11.2 µM (active), respectively.
For the molecule `CN1CCc2cc(Cl)c(O)cc2[C@H]2c3ccccc3CC[C@@H]21`, the Potency entry in [1], in assay [3] and in [14] was “inactive” throughout. For the same molecule, the Potency in assay [8] was 5.62 µM (active); in [19] it was 11.2 µM (active).
Regarding `CC(C)(O)C(Cl)(Cl)Cl`, the Potency was 10.7 µM (active) in assay [4]; 8.49 µM (active) in assay [6]; 3.16 µM (active) in [8]; 10 µM (active) in assay [9]; 10 µM (active) in assay [10]; 12.6 µM (active) in assay [11]. Further, the Potency was 10 µM (active) in [13]; 3.55 µM (active) in assay [20]; 2.51 µM (active) in assay [15]; 6.01 µM (active) in assay [17]; 4.26 µM (active) in assay [18]; 5.62 µM (active) in assay [19]. Further, the Potency entry in assay [14] is “inactive”.
Turning to `O=C(NC(=O)c1c(F)cccc1F)Nc1cc(Cl)c(OC(F)(F)C(F)C(F)(F)F)cc1Cl` (stereo not given), the Potency entry in [1], in [2], in assay [3], in assay [5], in assay [6] and in assay [14] was “inactive” each time. For the same molecule, the Potency result in assay [16], in assay [17] and in assay [18] was “inactive” each time. Besides, the values for the Potency in assay [13], in assay [20] and in assay [15] were 8.91 µM (active), 10 µM (active) and 7.94 µM (active), respectively.
For the molecule `COP(=S)(OC)Oc1ccc(Sc2ccc(OP(=S)(OC)OC)cc2)cc1`, the Potency entry in [1], in assay [2], in [3], in assay [5], in assay [6] and in [7] was “inactive” each time. Besides, the Potency entry in assay [8], in assay [9], in assay [10], in assay [11], in assay [12] and in assay [13] was “inactive” each time. Moreover, the Potency result in assay [20], in [14], in [15], in assay [16], in assay [17] and in [18] was “inactive” each time. Besides, the Potency entry in assay [19] is “inactive”.
Regarding `O=C1NCN(c2ccccc2)C12CCN(CCCOc1ccc(F)cc1)CC2`, the Potency result in assay [1], in assay [3], in [6], in assay [12], in assay [13] and in [14] was “inactive” each time. Also, the Potency was 5.01 µM (active) in assay [8] and 12.6 µM (active) in assay [19].
In the case of `C=CCOC(Cn1ccnc1)c1ccc(Cl)cc1Cl` (stereo not given), the Potency in assay [2] was 15.1 µM (active); in assay [6], 12 µM (active); in assay [7] it was 11.2 µM (active); in assay [8], 4.47 µM (active); in assay [11], 10 µM (active); in assay [20], 10 µM (active). For the same molecule, the Potency is 15.1 µM (active) in [17], 15.1 µM (active) in [18] and 11.2 µM (active) in assay [19]. Moreover, the Potency entry in assay [13] and in assay [14] was “inactive” throughout.
Take `CN1C[C@@H](NS(=O)(=O)N(C)C)C[C@@H]2c3cccc4c3c(cn4C)C[C@H]21`: the Potency entry in assay [2], in assay [3], in [6], in [7], in assay [9] and in assay [10] was “inactive” in each case. The Potency result in assay [11], in assay [12], in assay [14], in [15] and in assay [17] was “inactive” throughout.
For the molecule `CCCCCCCCC(=O)NCc1ccc(O)c(OC)c1`, the Potency entry in assay [1], in assay [2], in assay [3], in assay [5], in assay [6] and in assay [7] was “inactive” throughout. In addition, the Potency result in assay [8], in assay [9], in assay [10], in [11], in assay [12] and in assay [13] was “inactive” in each case. Besides, the Potency result in [20], in assay [14], in assay [15], in assay [17], in assay [18] and in assay [19] was “inactive” in each case.
